Measurements: the supplement of paper PMC3334620
In all, about 33,000 sequences were measured (“E-score (-0.5 to 0.5)”: median about -0.036, highest 2% from about 0.37 on). The full list was thinned out, with the highest values kept by preference.

target: T1, Yer064c (UniProt P40041); test: PBM E-score (8-mer binding enrichment) (E-score (-0.5 to 0.5)); higher = stronger / more preferred TF binding; conditions: protein concentration: 200 nM; construct: GST-full length
T1 sequence: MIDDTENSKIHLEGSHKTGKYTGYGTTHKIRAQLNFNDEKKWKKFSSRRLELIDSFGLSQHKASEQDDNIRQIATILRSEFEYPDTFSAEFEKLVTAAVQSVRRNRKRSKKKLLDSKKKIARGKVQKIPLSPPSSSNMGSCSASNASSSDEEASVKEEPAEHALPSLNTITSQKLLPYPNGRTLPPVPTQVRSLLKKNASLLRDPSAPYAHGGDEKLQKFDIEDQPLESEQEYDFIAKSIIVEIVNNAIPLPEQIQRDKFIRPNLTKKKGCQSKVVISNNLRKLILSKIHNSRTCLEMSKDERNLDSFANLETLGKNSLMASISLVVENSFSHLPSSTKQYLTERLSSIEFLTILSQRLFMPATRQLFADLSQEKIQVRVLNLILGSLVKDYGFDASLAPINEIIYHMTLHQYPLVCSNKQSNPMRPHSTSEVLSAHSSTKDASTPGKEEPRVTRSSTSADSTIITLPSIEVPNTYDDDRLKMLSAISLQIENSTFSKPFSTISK
Experimental: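 Universal 'all 10-mer' protein binding microarrays (Agilent AMADID 015681) probed with GST-tagged S. cerevisiae TFs (full-length or DBD) made by in vitro transcription/translation (PURExpress), about 100-200 nM. Bound TF was detected with fluorescent anti-GST. Each ungapped 8-mer (which stands for itself and its reverse complement) is scored by the PBM enrichment score (E-score), a modified Wilcoxon-Mann-Whitney statistic from -0.5 to +0.5, computed with the Universal PBM Analysis Suite. Scale: above 0.35 generally sequence-specific binding.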

Row | Sequence | PBM E-score
1 | AGACGACT | 0.397
2 | AGCCATGG | 0.268
3 | AATCCAGC | -0.149
4 | AACTACCC | -0.158
5 | GCACTGAC | 0.131
6 | ATTTTGTA | 0.00667
7 | CTTGAGGC | -0.146
8 | CGACTAAA | 0.41
9 | AGCCCAAA | 0.141
10 | ACTCACTG | 0.374
11 | AGAGCTCG | -0.222
12 | AATGATTA | 0.449
13 | AAGATTCG | 0.205
14 | CTAGTAAG | 0.0365
15 | CGACTAGC | 0.297
16 | AAGTAGTA | 0.0556
17 | GAGAATCC | -0.141
18 | ACATACAC | 0.0835
19 | GTAATCAA | 0.325
20 | CACAGTCA | 0.411
21 | CGAAGTCC | 0.0182
22 | ACATAGTG | 0.0787
23 | ACCTTGGA | -0.0702
24 | GACTAGCA | 0.374
25 | AACTCCCA | -0.184

Row | Sequence | PBM E-score
26 | TCGACCAA | -0.188
27 | GCATTTCC | -0.0262
28 | GGTCATAA | 0.081
29 | CGATTAAA | 0.249
30 | AAATGAGG | -0.229
31 | CTGTAGTC | 0.416
32 | GAAGTTAC | 0.0811
33 | CTGTAAGC | -0.0285
34 | CCTCTGTA | -0.108
35 | GTGAATAA | 0.0323
36 | ACAAGTCA | 0.374
37 | GAGATTAA | 0.245
38 | CCTCATCG | -0.207
39 | TACGACGA | 0.071
40 | CTAAGTCC | 0.148
41 | CTGCCTAC | -0.0918
42 | AGACTCGC | 0.336
43 | CTTGACAA | 0.113
44 | CCATTGAC | 0.0546
45 | AGGCTACC | -0.0969
46 | ATAATCAT | 0.45
47 | AACTCGCA | 0.0388
48 | CACCGTAC | -0.0293
49 | TAGTCATA | 0.489
50 | GAATAGTA | -0.0424

Row | Sequence | PBM E-score
51 | AAATGACC | -0.0187
52 | AATTTTGT | 0.161
53 | GAGTCTGC | 0.312
54 | CGTCACAA | -0.0973
55 | TATAGTGA | 0.134
56 | AGTCATTA | 0.487
57 | TACCGCCA | -0.125
58 | ACGCATGA | 0.146
59 | CATCATCC | 0.0788
60 | GCAGTCCC | -0.00282
61 | CCATCGGA | -0.00521
62 | AGTCATGG | 0.479
63 | GATCATGC | 0.134
64 | AAGTTCTG | 0.0281
65 | CGCTGCTC | -0.243
66 | TGACGACA | 0.102
67 | AGTGAGTC | 0.474
68 | CTAATCAG | 0.286
69 | TCAAAGCA | 0.0603
70 | AGAATCCC | 0.0788
71 | TGTCAACA | -0.18
72 | CTTTAATC | 0.29
73 | AAGTGACT | 0.453
74 | ACAACTGC | -0.0478
75 | GGCACCCC | -0.215

Row | Sequence | PBM E-score
76 | CCTGATTC | 0.399
77 | CCTGACGA | 0.115
78 | GGCGACCA | -0.416
79 | AGTCGCCC | 0.403
80 | GAATCACC | 0.456
81 | TACCTGGA | 0.0309
82 | ACTGACCC | 0.0295
83 | CGTCATAA | -0.00764
84 | CCATCCCA | 0.0189
85 | CGAGACTC | 0.369
86 | CGTGACCC | 0.0177
87 | AAAGTCCT | 0.0605
88 | TACTACTA | 0.0844
89 | AGGAGTCG | 0.375
90 | CCGGCATC | -0.251
91 | CATGAATA | 0.178
92 | AGATCTAA | -0.0235
93 | GCGAGTAA | 0.206
94 | GTGGCAAC | -0.295
95 | ACGACTTA | 0.276
96 | CGTCAATA | -0.192
97 | AATCACAG | 0.359
98 | ATGATTTG | 0.299
99 | AATCTTAT | 0.207
100 | GACTAGGC | 0.297

Row | Sequence | PBM E-score
101 | CAATCATC | 0.422
102 | CGACTACG | 0.337
103 | CCGGGTGA | 0.176
104 | CAGTCGTA | 0.265
105 | ATAATCAC | 0.385
106 | AGGCTACG | -0.232
107 | ATATAGTA | 0.128
108 | TTCAGCAA | -0.00768
109 | AACTAGCA | -0.00106
110 | TACTTACA | -0.0596
111 | CAAATTTG | 0.13
112 | AATGATTC | 0.464
113 | AGGGATAG | -0.255
114 | CGCGATAC | -0.206
115 | CCACCCCA | -0.0763
116 | AATCATCG | 0.439
117 | CTTACTCA | 0.373
118 | AAGTCAGG | 0.341
119 | GCTGACAA | 0.00774
120 | CACCGCAA | -0.0119
121 | ATCGAGAT | -0.151
122 | ACCCATCT | 0.182
123 | GACTAAAA | 0.429
124 | AAATGACT | 0.475
125 | GGGAGCTA | -0.13

Row | Sequence | PBM E-score
126 | CATAGTGG | -0.088
127 | CACATGTC | 0.0407
128 | CTCCTCGA | 0.0215
129 | GTAAGGTA | 0.00781
130 | AGGCCGCA | -0.226
131 | ATTAGTGA | 0.219
132 | AGTCGATG | 0.249
133 | TGGGCTAA | -0.0729
134 | AGACTAAT | 0.389
135 | GCCGTGCC | -0.24
136 | ATGACTGC | 0.467
137 | CCTACCCA | -0.0884
138 | GCCCTTAA | -0.185
139 | AGAGTCAG | 0.457
140 | AGAAGACC | -0.209
141 | CTCCACCC | -0.099
142 | CTTACTAC | -0.0948
143 | CGAGAGTC | 0.421
144 | CACTATTA | 0.0522
145 | AATGGCAC | -0.231
146 | CGATAGTA | 0.032
147 | ACCAGTCT | 0.0632
148 | CGTAGTCA | 0.483
149 | AACTTTGC | -0.113
150 | ATCGCTGA | 0.0828

Row | Sequence | PBM E-score
151 | TACGTCAA | -0.153
152 | CGTGACGC | -0.00579
153 | AATCGACT | 0.258
154 | AAGATTAC | 0.241
155 | AGATGATA | 0.0471
156 | CCCAAGCC | -0.171
157 | CCCCTACC | -0.124
158 | ACGATTAC | 0.185
159 | CTATCGGC | -0.0556
160 | AGAGAGTC | 0.409
161 | ACTGTGAA | 0.0208
162 | AGAGTCTC | 0.332
163 | ACACTCAT | 0.25
164 | AACGTGGG | -0.189
165 | CATACGAC | 0.158
166 | ACTCATGG | 0.34
167 | ATTCCTAA | 0.183
168 | CGTTTCGC | -0.125
169 | CTACTGAC | 0.177
170 | GTTTATTA | 0.148
171 | GTTCTATA | -0.0345
172 | AAGTCGGT | 0.0145
